Drawing on PubChem BioAssay (Tox21), this text covers Potency for 40 molecules.

Structures are written as SMILES. Records with an inconclusive call do not appear. Entries that show only a call come without a potency. The source made the active and inactive calls. The call rests on the fitted dose curve; in most records, active means well fitted curve in the direction sought with a large enough effect in the repeat runs; inconclusive means weak or mixed curves; inactive means no such curve, though single readings can be large; an effect the other way counts as inactive or inconclusive.

The first assay can be described thus: qHTS RealTime-Glo MT Cell Viability Assay in HepG2 cells - 0 hour (AID 1224889). Further: nearly all actives have a fitted effect of over 50% in size. Particulars: RealTime-Glo luminescence; series mostly up to 76.8 µM. An outline of the steps: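 Compound treatment began 5 h after plating HepG2 cells (600/well) with NanoLuc luciferase and prosubstrate. Plates stayed at 37 C for 40 h; luminescence was captured at six time points, 0 h through 40 h.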
`O=c1[nH]c2ccc(Cl)cc2o1`: the Potency entry is “inactive”.
Take `Cc1ccc(C(C)(C)O)cc1`: the Potency result was “inactive”.
For `CCCC(=O)C(=O)O`, the Potency result is “inactive”.
For `CC(C)=CCC1C(=O)N(c2ccccc2)N(c2ccccc2)C1=O`, the Potency result was “inactive”.
Take `CCOC(=O)/C=C/C(=O)OCC`: the Potency result is “inactive”.
The same measure, in the same setting: then `Cc1ccc(CO)cc1`, with “inactive”; and `O=C(OC(=O)c1ccccc1)c1ccccc1`, with “inactive”.
For the molecule `CC(C)=CCC/C(C)=C/CC/C(C)=C/CCC(=O)OC/C=C(\C)CCC=C(C)C`, the Potency result is “inactive”.
On to `O[C@@H]1CO[C@H]2[C@@H]1OC[C@@H]2O`, for which the Potency result was “inactive”.
As to `CCCCC(CC)CN` (stereo not given), the Potency entry was “inactive”.
Still for that read-out and setting: the result for `COc1cc(C(=O)NCCCCCC(=O)O)cc(OC)c1OC` reads “inactive”; that for `CC(CCC(=O)O)C(=O)O` (stereo not given), “inactive”; that for `CCC1NC(=O)c2cc(S(N)(=O)=O)c(Cl)cc2N1` (stereo not given), “inactive”.
For `O=C1NCCN1CCO`, the Potency result was “inactive”.
For `C1COC1`, the Potency entry was “inactive”.
On to `CCn1cc(C(=O)O)c(=O)c2cc(F)c(N3CCNCC3)cc21`, for which the Potency result is “inactive”.
As to `CO[C@]1(NC(=O)CSC(F)F)C(=O)N2C(C(=O)O)=C(CSc3nnnn3CCO)CO[C@H]21`, the Potency entry was “inactive”.
With `O=C(O)CCCCCCCCCCCBr`, the Potency entry was “inactive”.
On the same count and under the same terms, then `CCC(=O)OC`, with “inactive”; and `CCC(C)(C)OC`, with “inactive”.
Same read-out and setting: the result for `CC(C)=CC(=O)C=C(C)C` reads “inactive”; that for `CC(=O)OCC(=O)NCCCOc1cccc(CN2CCCCC2)c1`, “inactive”.
Consider `CCCCCCCCCI`, for which the Potency entry was “inactive”.
Regarding `CCc1ccccc1`, the Potency entry was “inactive”.
Consider `Cc1ccccc1S`, for which the Potency entry was “inactive”.
Same read-out and setting: then `Cc1cscn1`, with “inactive”; and `N#CCc1ccc(Cl)cc1Cl`, with “inactive”; and `CCCCCC[C@@H](O)C/C=C\CCCCCCCC(=O)O`, with “inactive”.
For the molecule `Cc1cc(C)c(N)cc1C`, the Potency entry was “inactive”.
With `C=CC(C)(CCC=C(C)C)OC(=O)CC(C)C` (stereo not given), the Potency entry is “inactive”.
Consider `O=C(/C=C/c1ccccc1)OCCc1ccccc1`, for which the Potency entry is “inactive”.
On to `CCCCCCCCC(CCCCCC)C(=O)O` (stereo not given), for which the Potency entry was “inactive”.
For the molecule `Cc1ccco1`, the Potency result is “inactive”.
Take `C[C@H]1c2cccc(O)c2C(O)=C2C(=O)[C@]3(O)C(O)=C(C(N)=O)C(=O)[C@@H](N(C)C)[C@@H]3[C@@H](O)[C@@H]21`: the Potency entry is “inactive”.
As for `CC1(C)[C@H](C(=O)O)N2C(=O)C[C@H]2S1(=O)=O`, the Potency entry is “inactive”.
For `CO/N=C(/C(=O)N[C@@H]1C(=O)N2C(C(=O)O)=C(COC(N)=O)CS[C@H]12)c1ccco1`, the Potency result was “inactive”.
Consider `C=CC(=O)[O-].C=CC(=O)[O-].[Zn+2]`, for which the Potency result was “inactive”.
`O=C1c2ccccc2C(=O)C1c1ccc(Br)cc1`: the Potency entry was “inactive”.
Turning to `CCC(OCCCOC)OC(C)=O` (stereo not given), the Potency entry was “inactive”.
With `COC(=O)CS`, the Potency entry was “inactive”.

The next assay is described as follows: A CellTox Green Cytotoxicity Assay to monitor cytotoxicity in HepG2 cells - 8 hour (AID 1224890). Further: nearly all actives have a fitted effect of over 45% in size. Particulars: CellTox Green fluorescence; series mostly up to 76.8 µM. An outline of the steps:
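Fluorescent DNA-binding dye, 600 HepG2 cells/well, 5 h preincubation then compound in DMSO; same plates read at 0–40 h, 37 C.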
Take `O=c1[nH]c2ccc(Cl)cc2o1`: the Potency result was “inactive”.
With `Cc1ccc(C(C)(C)O)cc1`, the Potency entry is “inactive”.
With `CCCC(=O)C(=O)O`, the Potency result was “inactive”.
For the molecule `CC(C)=CCC1C(=O)N(c2ccccc2)N(c2ccccc2)C1=O`, the Potency entry was “inactive”.
`CCOC(=O)/C=C/C(=O)OCC`: the Potency entry is “inactive”.
In the case of `Cc1ccc(CO)cc1`, the Potency result is “inactive”.
For `O=C(OC(=O)c1ccccc1)c1ccccc1`, the Potency result was “inactive”.
Same read-out and setting: the result for `CC(C)=CCC/C(C)=C/CC/C(C)=C/CCC(=O)OC/C=C(\C)CCC=C(C)C` reads “inactive”; that for `O[C@@H]1CO[C@H]2[C@@H]1OC[C@@H]2O`, “inactive”; that for `CCCCC(CC)CN` (stereo not given), “inactive”.
The same measure, in the same setting: the result for `COc1cc(C(=O)NCCCCCC(=O)O)cc(OC)c1OC` reads “inactive”.
As to `CC(CCC(=O)O)C(=O)O` (stereo not given), the Potency result is “inactive”.
Turning to `CCC1NC(=O)c2cc(S(N)(=O)=O)c(Cl)cc2N1` (stereo not given), the Potency entry was “inactive”.
Take `O=C1NCCN1CCO`: the Potency result was “inactive”.
For the molecule `C1COC1`, the Potency result was “inactive”.
For the molecule `CCn1cc(C(=O)O)c(=O)c2cc(F)c(N3CCNCC3)cc21`, the Potency entry is “inactive”.
Regarding `CO[C@]1(NC(=O)CSC(F)F)C(=O)N2C(C(=O)O)=C(CSc3nnnn3CCO)CO[C@H]21`, the Potency entry is “inactive”.
For the molecule `O=C(O)CCCCCCCCCCCBr`, the Potency entry is “inactive”.
For the molecule `CCC(=O)OC`, the Potency result was “inactive”.
`CCC(C)(C)OC`: the Potency entry was “inactive”.
For the molecule `CC(C)=CC(=O)C=C(C)C`, the Potency result is “inactive”.
`CC(=O)OCC(=O)NCCCOc1cccc(CN2CCCCC2)c1`: the Potency result is “inactive”.
As to `CCCCCCCCCI`, the Potency result was “inactive”.
In the case of `CCc1ccccc1`, the Potency entry was “inactive”.
The same measure, in the same setting: then `Cc1ccccc1S`, with “inactive”.
On the same count and under the same terms, the result for `Cc1cscn1` reads “inactive”; that for `N#CCc1ccc(Cl)cc1Cl`, “inactive”.
Turning to `CCCCCC[C@@H](O)C/C=C\CCCCCCCC(=O)O`, the Potency result is “inactive”.
For the molecule `Cc1cc(C)c(N)cc1C`, the Potency result is “inactive”.
For `C=CC(C)(CCC=C(C)C)OC(=O)CC(C)C` (stereo not given), the Potency result is “inactive”.
As for `O=C(/C=C/c1ccccc1)OCCc1ccccc1`, the Potency result is “inactive”.
As for `CCCCCCCCC(CCCCCC)C(=O)O` (stereo not given), the Potency result was “inactive”.
On to `Cc1ccco1`, for which the Potency entry is “inactive”.
For `C[C@H]1c2cccc(O)c2C(O)=C2C(=O)[C@]3(O)C(O)=C(C(N)=O)C(=O)[C@@H](N(C)C)[C@@H]3[C@@H](O)[C@@H]21`, the Potency entry was “inactive”.
Turning to `CC1(C)[C@H](C(=O)O)N2C(=O)C[C@H]2S1(=O)=O`, the Potency result was “inactive”.
With `CO/N=C(/C(=O)N[C@@H]1C(=O)N2C(C(=O)O)=C(COC(N)=O)CS[C@H]12)c1ccco1`, the Potency result is “inactive”.
The same measure, in the same setting: the result for `C=CC(=O)[O-].C=CC(=O)[O-].[Zn+2]` reads “inactive”.
Take `O=C1c2ccccc2C(=O)C1c1ccc(Br)cc1`: the Potency result is “inactive”.
Still for that read-out and setting: the result for `CCC(OCCCOC)OC(C)=O` (stereo not given) reads “inactive”; that for `COC(=O)CS`, “inactive”.

Another assay in a line: qHTS assay to identify small molecule antagonists of the estrogen receptor alpha (ER-alpha) signaling pathway using the BG1 cell line in the presence of 0.1 nM 17-beta-estradiol - cell viability counter screen (AID 1259241). Further: nearly all actives have a fitted effect of over 40% in size. The note with it: VM7Luc4E2 (BG1) viability, CellTiter-Fluor protease, 22 h, 0.1 nM estradiol agonist added; series mostly up to 92.4 µM. In a few lines:
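In this screen, hormone-deprived VM7Luc4E2 cells were seeded at 4,000 per well, dosed with compound and 0.1 nM estradiol final, and incubated 22 hr at 37C and 5% CO2; fluorogenic live-cell protease signal reported viability.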
For orientation: In qHTS, concentration-response curves come from the screen itself.
For `O=c1[nH]c2ccc(Cl)cc2o1`, the Potency result is “inactive”.
The same measure, in the same setting: the result for `Cc1ccc(C(C)(C)O)cc1` reads “inactive”; that for `CCCC(=O)C(=O)O`, “inactive”.
`CC(C)=CCC1C(=O)N(c2ccccc2)N(c2ccccc2)C1=O`: the Potency entry is “inactive”.
With `CCOC(=O)/C=C/C(=O)OCC`, the Potency entry was “inactive”.
The same measure, in the same setting: the result for `Cc1ccc(CO)cc1` reads “inactive”.
Turning to `O=C(OC(=O)c1ccccc1)c1ccccc1`, the Potency result was “inactive”.
The same measure, in the same setting: the result for `CC(C)=CCC/C(C)=C/CC/C(C)=C/CCC(=O)OC/C=C(\C)CCC=C(C)C` reads “inactive”.
For `O[C@@H]1CO[C@H]2[C@@H]1OC[C@@H]2O`, the Potency result was “inactive”.
On to `CCCCC(CC)CN` (stereo not given), for which the Potency result is “inactive”.
As for `COc1cc(C(=O)NCCCCCC(=O)O)cc(OC)c1OC`, the Potency result was “inactive”.
On to `CC(CCC(=O)O)C(=O)O` (stereo not given), for which the Potency result is “inactive”.
`CCC1NC(=O)c2cc(S(N)(=O)=O)c(Cl)cc2N1` (stereo not given): the Potency entry was “inactive”.
In the case of `O=C1NCCN1CCO`, the Potency result was “inactive”.
Regarding `C1COC1`, the Potency result is “inactive”.
`CCn1cc(C(=O)O)c(=O)c2cc(F)c(N3CCNCC3)cc21`: the Potency entry is “inactive”.
Consider `CO[C@]1(NC(=O)CSC(F)F)C(=O)N2C(C(=O)O)=C(CSc3nnnn3CCO)CO[C@H]21`, for which the Potency result was “inactive”.
As to `O=C(O)CCCCCCCCCCCBr`, the Potency result was “inactive”.
Turning to `CCC(=O)OC`, the Potency entry was “inactive”.
With `CCC(C)(C)OC`, the Potency result was “inactive”.
Consider `CC(C)=CC(=O)C=C(C)C`, for which the Potency result was “inactive”.
For the molecule `CC(=O)OCC(=O)NCCCOc1cccc(CN2CCCCC2)c1`, the Potency result is “inactive”.
Regarding `CCCCCCCCCI`, the Potency result is “inactive”.
As for `CCc1ccccc1`, the Potency entry is “inactive”.
On to `Cc1ccccc1S`, for which the Potency entry is “inactive”.
On to `Cc1cscn1`, for which the Potency entry is “inactive”.
As for `N#CCc1ccc(Cl)cc1Cl`, the Potency entry is “inactive”.
Still for that read-out and setting: then `CCCCCC[C@@H](O)C/C=C\CCCCCCCC(=O)O`, with “inactive”.
On to `Cc1cc(C)c(N)cc1C`, for which the Potency result is “inactive”.
Same read-out and setting: the result for `C=CC(C)(CCC=C(C)C)OC(=O)CC(C)C` (stereo not given) reads “inactive”; that for `O=C(/C=C/c1ccccc1)OCCc1ccccc1`, “inactive”.
With `CCCCCCCCC(CCCCCC)C(=O)O` (stereo not given), the Potency entry is “inactive”.
With `Cc1ccco1`, the Potency entry is “inactive”.
For the molecule `C[C@H]1c2cccc(O)c2C(O)=C2C(=O)[C@]3(O)C(O)=C(C(N)=O)C(=O)[C@@H](N(C)C)[C@@H]3[C@@H](O)[C@@H]21`, the Potency result is “inactive”.
The same measure, in the same setting: the result for `CC1(C)[C@H](C(=O)O)N2C(=O)C[C@H]2S1(=O)=O` reads “inactive”; that for `CO/N=C(/C(=O)N[C@@H]1C(=O)N2C(C(=O)O)=C(COC(N)=O)CS[C@H]12)c1ccco1`, “inactive”.
The same measure, in the same setting: the result for `C=CC(=O)[O-].C=CC(=O)[O-].[Zn+2]` reads “inactive”.
For the molecule `O=C1c2ccccc2C(=O)C1c1ccc(Br)cc1`, the Potency result is “inactive”.
For `CCC(OCCCOC)OC(C)=O` (stereo not given), the Potency result was “inactive”.
In the case of `COC(=O)CS`, the Potency entry was “inactive”.
